# From PubChem
# VP16 counter: VP16 counterscreen qHTS for inhibitors of ROR gamma transcriptional activity | Drosophila S2 Gal4-VP16 UAS-luciferase, luminescence, 20 h | Potency, µM (titrated, usually from 53.6 µM), inactives show at the highest dose activity, negative = inhibition, hits mostly inhibitors | 3.5% of 310,000 active | AID 2546, 2010;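 note: Gal4-VP16 expression switched on by copper sulfate through the metallothionein promoter; potency is the fitted concentration of half-maximal effect; nearly all actives have a fitted effect of over 50% in size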
# DT40 TDP1 no CPT: qHTS for Inhibitors of human tyrosyl-DNA phosphodiesterase 1 (TDP1): qHTS in cells in absence of CPT | Potency, µM (top dose mostly 46.2 µM), for the others: top-dose activity change, negative = growth inhibition, most hits filed as inhibitors | AID 686978, 2013 | 15% of 420,000 active | DT40 Tdp1-/- hTDP1 cells, no CPT, ATP luminescence, 48 h; note: potency is the fitted concentration of half-maximal effect; nearly all actives have a fitted effect of over 55% in size
#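 No-CPT arm: Tdp1-/-;hTDP1 DT40 cells (400/well) plus compounds, incubated ≥48 hr at 37 °C. Readout CellTiter-Glo luminescence.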
# RORgamma inh: qHTS for inhibitors of ROR gamma transcriptional activity | 5.4% of 310,000 active | Drosophila S2 Gal4-RORgamma UAS-luciferase reporter, 20 h | Nuclear receptor ROR-gamma (Mus musculus), P51450 | Potency, µM (top dose mostly 53.6 µM), inactives show at the highest dose activity change, negative = inhibition, hits mostly inhibitors; note: potency is the fitted concentration of half-maximal effect; nearly all actives have a fitted effect of over 60% in size
# Target sequence (P51450 whole entry, looked up, the tested form may be a part): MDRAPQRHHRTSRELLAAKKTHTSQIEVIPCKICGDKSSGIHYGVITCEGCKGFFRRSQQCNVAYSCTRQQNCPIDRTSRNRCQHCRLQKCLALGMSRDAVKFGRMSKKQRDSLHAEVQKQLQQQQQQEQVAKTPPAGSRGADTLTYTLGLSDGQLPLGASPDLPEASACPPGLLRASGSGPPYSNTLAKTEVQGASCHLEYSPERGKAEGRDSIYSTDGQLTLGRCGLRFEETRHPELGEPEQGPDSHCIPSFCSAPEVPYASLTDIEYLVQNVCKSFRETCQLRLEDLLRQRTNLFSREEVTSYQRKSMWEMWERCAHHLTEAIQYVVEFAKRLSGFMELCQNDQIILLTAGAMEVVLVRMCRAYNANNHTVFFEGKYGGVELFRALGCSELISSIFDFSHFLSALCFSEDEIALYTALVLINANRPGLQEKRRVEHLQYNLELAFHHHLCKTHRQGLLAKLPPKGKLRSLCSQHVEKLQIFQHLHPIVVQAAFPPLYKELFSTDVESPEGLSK
#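 Stably transfected Drosophila Schneider cells are the test system, with ROR gamma fused to Gal4 and luciferase under UAS control; luminescence is read after 20 hr of 700 uM copper sulfate induction at ambient temperature.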
# LDHA inh: qHTS assay for inhibitors of human lactate dehydrogenase. L-lactate dehydrogenase A chain (Homo sapiens), P00338. purified LDHA, NADH/diaphorase-resazurin fluorescence; active compounds read low. activity change, % (values are at about 110 or 230 µM). 0.15% of 480,000 active; in the data active = activity change below about -30%; inconclusive = mostly about -25% to -30%;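 note: plate controls were DMSO wells for no effect and wells without enzyme for full effect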
#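 Human LDH5 at 2 nM final in Tris HCl pH 7.4 with 0.06 mM NADH and 0.2 mM pyruvate, reacted 5 minutes at room temperature. Remaining NADH coupled via diaphorase/resazurin; resorufin fluorescence read at 0 and 20 minutes, normalized to enzyme-free and DMSO wells.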
# IL1B secr inh: qHTS for Inhibitors of Inflammasome Signaling: IL-1-beta AlphaLISA Primary Screen | THP-1 LPS/ATP IL-1B secretion, AlphaLISA, 16 h; active compounds read low | activity change, % at 57.5 µM | 4.7% of 360,000 active; in the data active = activity change below about -50%; inconclusive = mostly about -30% to -49%
#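 Secreted IL-1B measured by AlphaLISA bead assay after 16 h compound exposure of THP-1 cells; compounds (final up to 57.5 uM) added 1 h before LPS (250 ng/mL) and ATP (1.25 mM) stimulation; lower signal means less secretion.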
# TDP1 cell CPT: qHTS for Inhibitors of human tyrosyl-DNA phosphodiesterase 1 (TDP1): qHTS in cells in presence of CPT; chicken DT40 Tdp1-/-;hTDP1 cells + 20 nM CPT, ATP luminescence, 48 h; Potency, µM (highest dose often 46.2 µM), inactives show top-dose activity change, negative = growth inhibition, hits mostly inhibitors; 12% of 420,000 active; AID 686979, 2013; note: potency is the fitted concentration of half-maximal effect; nearly all actives have a fitted effect of over 55% in size
#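 Chicken DT40 Tdp1-/- cells complemented with human TDP1, 400 cells/well, exposed to compounds plus 20 nM camptothecin for at least 48 h at 37 C; viability read as ATP content by CellTiter-Glo luminescence.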
# * = called active by the depositor; u = inconclusive; x = no result given; ! = not confirmed by another sample; [ ] = dose if it differs, or a comment. This is a sample that favours compounds with a hit; in the whole collection about 18% have one here. Unless noted, calls come from the whole dose curve; as a rule, active = well fitted curve in the direction sought with a large enough effect; inconclusive = small, poorly fitted or top-dose-only effect, or another doubt; inactive = no such curve, though single readings can be large; an effect the other way counts as inactive or inconclusive. Unless noted, % is set by controls: 0 for no effect and ±100 for the full control effect.
SMILES,VP16 counter,DT40 TDP1 no CPT,RORgamma inh,LDHA inh,IL1B secr inh,TDP1 cell CPT
CCc1c(C)nc2cc(-c3ccccc3)[nH]n2c1=O,-11.2%,11.6µM*,10.2%,-1.6,-9.2,8.2µM*
O=C(/C=C/c1ccc(Cl)cc1Cl)n1cccn1,0.9%,u,20.7%,-3.0,-61.1*,u
CCOc1ccc(CCNC(=O)c2cc3c(=O)n(C)c4ccccc4c3s2)cc1OCC,x,u,x,-5.8,x,-29.3%
COC1=CC(=O)CC(C)C12Oc1c(Cl)c(OC)cc(OC)c1C2=O (configuration not stated),-11.1%,u,-0.3%,-4.1,-15.2,u
COCCCC/C(=N\OCCN)c1ccc(C(F)(F)F)cc1,-13.3%,20.6µM*,5.6%,-1.3,-50.6*!,13µM*!
NC(=O)c1ccc(NC(=O)c2cc(-c3cccs3)nc3ccccc23)cc1,x,x,x,-13.9,x,x
CCCN(Cc1ccc(F)cc1)Cc1cc(=O)n2c3c(sc2n1)CCCC3,x,x,x,1.3,x,x
CCOc1ccc(-c2ccc(NS(=O)(=O)c3cc(C)ccc3OC)cc2)nn1,x,23.1µM*,x,3.3,x,13µM*
COc1cccc(-c2ncc3ccccc3c2COC(=O)N(C)C)c1,x,18.4µM*,x,-4.7,-5.1,18.4µM*
CCOC(=O)c1cnc2ccccc2c1N1CCC(O)CC1,x,x,x,-3.6,x,x
Cc1occc1-c1nnc(SCC(=O)NCCc2ccccc2)n1Cc1ccccc1,1.8%,20.6µM*,28.8%,1.3,u,u
COc1cc(/C=N/N=C2/C(=O)Nc3ccccc32)ccc1O,-6.0%,-29.6%,-8.6%,15.6,u,-20.7%
O=C(c1cc(-c2cccs2)nc2ccccc12)N1CCN(c2ccccc2O)CC1,-14.3%,u,u,3.4,-66.7*,u
CN(C)c1ccc(C2Nc3cccc4cccc(c34)N2)cc1,8.3%,23.1µM*,-20.0%,-5.2,9.7,u
Cc1ccc(/C=C/c2onc(C)c2S(=O)(=O)N2CCC(C(=O)N3CCN(C)CC3)CC2)cc1,-29.8%,23.1µM*,u,-7.3,x,u
CC(C)CNc1ncnc2c1ncn2[C@H]1CN(Cc2ccc(Cl)cc2)C[C@@H](CO)O1,x,u,x,-9.2,-9.8,u
Cc1ccc2oc(=O)c3cnn(CC(=O)N4CCN(c5ccccc5F)CC4)c3c2c1,x,20.6µM*,x,-3.2,x,u
COc1ccc(CNc2ncc(-c3ccccc3)n2C)c(OC)c1OC,1.5%,14.6µM*,-13.4%[1.91 µM],-12.9,16.4,u
Cc1cccc(NC(=O)c2cc(=O)c3cc(C)ccc3o2)c1,x,x,x,-12.5,x,x
Cc1cc(C)c(NC(=O)C(=O)NCC(c2cccnc2)N2CCN(c3ccccc3F)CC2)c(C)c1 (configuration not stated),x,14.6µM*,x,-2.2,x,14.6µM*
CCOC(=O)C1(C)CCCN1C(=O)c1ccc(C)cc1 (configuration not stated),x,-17.2%,x,-5.3,20.0,-24.4%
CCOC(=O)c1c(-c2ccccc2)oc2ccc(NS(=O)(=O)c3ccc(OC)cc3)cc12,x,3.26µM*,x,10.6,x,4.61µM*
CCCCCn1nc(C(=O)Nc2cccc(C#N)c2)c2ccccc2c1=O,x,x,x,5.9,x,x
Cc1ccc(-n2nnnc2C2(NC3CCCCC3)CCCC2)cc1,x,x,x,7.3,x,x
NC(=O)c1c(NC(=O)c2c(F)cccc2F)sc2c1CCN(Cc1ccccc1)C2,-6.1%,16.4µM*,u,-1.7,-8.1,u
SMILES,VP16 counter,DT40 TDP1 no CPT,RORgamma inh,LDHA inh,IL1B secr inh,TDP1 cell CPT
O=C(CSc1ncnc2ccccc12)Nc1cc(Cl)ccc1Cl,x,x,x,2.0,x,x
Cc1ccc(-n2[nH]c(C)c(C=Nc3ccc(C)cn3)c2=O)cc1,-7.4%,16.4µM*,u,-6.7,19.7,9.2µM*
COc1ccc(NS(=O)(=O)c2ccc(N3CCOCC3)c(NC(=O)C(C)C)c2)cc1,-13.4%,18.4µM*,30.3%,-2.4,5.2,16.4µM*
Cc1nc(N(C)C)ncc1C(=O)NCc1ccccc1,x,x,x,-8.2,x,x
COc1ccc(C(=O)C[n+]2cc(Br)cc3ccccc32)cc1,x,22.4µM*,x,1.1,x,u
Cn1nc(C(F)(F)F)c(-c2cccc(C(F)(F)F)c2)c1NC(=O)c1ccco1,-15.8%,-21.9%,13.7%,-1.4,-21.2,-28.7%
COc1ccc(C(C)=O)cc1CSc1c(C)c(C)cc(C)c1C,x,x,x,-3.8,x,x
COc1cc(C[C@H](C)[C@H](C)Cc2ccc3c(c2)OCO3)ccc1O,-12.5%,u,-31.3%,-0.7,-12.5,u
O=Nc1ccc(NO)c2ccccc12,x,13µM*,x,29.2,-6.8,u
O=C(O)CCCCCCCCCCP(=O)(c1ccccc1)c1ccccc1,3.1%,6.3%,-16.4%,-9.6,30.8,4.8%
COc1ccccc1C(C)NC(=O)CSC(C)c1ccccc1 (configuration not stated),x,x,x,3.2,x,x
c1csc(CNCc2cccc3[nH]ccc23)c1,x,x,x,0.0,x,x
O=C(Nc1ccccc1Cl)c1ccc2c(Cl)c3c(nc2c1)CCCC3,x,x,x,-0.9,x,x
COc1cccc(C(=O)Nc2cccc(NC(=O)c3ccc(Cl)cc3Cl)c2)c1,x,u,x,-3.2,x,u
O=C(C1=C[C@H](c2csc3ccccc23)C[C@H](OCc2ccc(CO)cc2)O1)N1CCCCCCC1,x,20.6µM*,x,2.1,-19.5,u
